Measured values taken from PubChem BioAssay (Tox21).
“And” between values parts separate entries of the source, which are not always exact repeats. Equal values may be shown once. Results filed as inconclusive are left out. Some compounds were tested as several samples or in several runs, with calls that do not always agree. The source made the active and inactive calls. Unless noted, the call rests on the fitted dose curve; in most records, active means well fitted curve in the direction sought with a large enough effect in the repeat runs; inconclusive means weak or mixed curves; inactive means no such curve, though single readings can be large; an effect the other way counts as inactive or inconclusive.

What was measured:
[1] = qHTS assay for small molecule agonists of the p53 signaling pathway - cell viability (AID 651633; calls by dose curve;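 further: p53RE-bla HCT reporter cells with a stable beta-lactamase p53 reporter; nearly all actives have a fitted effect of over 30% in size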); conditions: p53RE-bla HCT-116 viability, ATP luminescence, 16 h; series mostly up to 83.3 µM
How it was run: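 p53RE-bla cells were treated with compound for 16 hours at 37 C. Cytotoxicity was then measured as CellTiter-Glo luminescence after 30 min at room temperature.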

[2] = biological target: Glucocorticoid receptor (Homo sapiens) (UniProt P04150); experiment: qHTS assay to identify small molecule agonists of the glucocorticoid receptor (GR) signaling pathway (AID 720691; active means well fitted activation curve with a large enough effect in the signal ratio in the repeat runs, not every such curve was filed as active; the % refers to the signal ratio; further: potency means the concentration at half of the fitted maximal effect); conditions: GR-bla HeLa, beta-lactamase reporter ratio, 18 h; series mostly up to 62.4 µM
How it was run: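 HeLa GR-bla reporter line; cells pre-incubated 4 h, compound in DMSO 18 h at 37 C; LiveBLAzer B/G FRET substrate 2 h RT; fluorescence intensity read-out.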

[3] = biological target: Estrogen receptor (Homo sapiens) (UniProt P03372); experiment: qHTS assay to identify small molecule agonists of the estrogen receptor alpha (ER-alpha) signaling pathway using the BG1 cell line (AID 743079); conditions: BG1Luc4E2 cells, ERE-luciferase agonist, 22 h; series mostly up to 70.3 µM; further: nearly all actives have a fitted effect of over 20% in size; further: potency means the concentration at half of the fitted maximal effect
[4] = qHTS assay for small molecule agonists of the antioxidant response element (ARE) signaling pathway - cell viability counter screen (AID 743203; calls by dose curve; further: nearly all actives have a fitted effect of over 55% in size; further: potency means the concentration at half of the fitted maximal effect); conditions: ARE-bla HepG2 viability, CellTiter-Glo luminescence, 16 h; series mostly up to 73.3 µM
How it was run: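 Luminescence read-out (CellTiter-Glo, 30 min at room temperature) measured cell viability in the same wells as the ARE beta-lactamase reporter. HepG2 ARE-bla cells were treated with compounds for 16 hrs at 37C/5% CO2.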

[5] = qHTS assay for small molecule activators of the heat shock response signaling pathway - cell viability counter screen (AID 743209); conditions: HSE-bla HeLa viability, CellTiter-Glo luminescence, 5 h; series mostly up to 62.6 µM; further: nearly all actives have a fitted effect of over 50% in size; further: potency means the concentration at half of the fitted maximal effect
How it was run: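 HSE-bla HeLa; 1500 cells/well; overnight 37 C, 5% CO2; compound 5 h 37 C; LiveBLAzer B/G substrate 2.5 h RT; CellTiter-Glo 30 min RT; luminescence.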

[6] = qHTS assay to identify small molecule antagonists of the peroxisome proliferator-activated receptor delta (PPARd) signaling pathway - cell viability counter screen (AID 743213); conditions: PPARd-bla HEK293H viability, CellTiter-Glo luminescence, 17 h; series mostly up to 62 µM; further: nearly all actives have a fitted effect of over 50% in size; further: potency means the concentration at half of the fitted maximal effect
How it was run: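 Agonist-stimulated (L165041, 300 nM final) HEK293H PPARd UAS-bla cells are exposed to compounds for 17 h at 37 C, and ATP-based luminescence (CellTiter-Glo) from the same wells reports cytotoxicity.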

[7] = qHTS assay to identify small molecule agonists of the farnesoid-X-receptor (FXR) signaling pathway - cell viability counter screen (AID 743218); conditions: FXR-bla HEK293T viability, CellTiter-Glo luminescence, 16 h; series mostly up to 62.6 µM; further: nearly all actives have a fitted effect of over 45% in size; further: potency means the concentration at half of the fitted maximal effect
How it was run: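 Luminescence from CellTiter-Glo, read after 30 min at RT, reports viability of GeneBLAzer FXR-UAS-bla HEK 293T cells treated 16 h with compounds in the wells used for the beta-lactamase reporter.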

[8] = qHTS assay to identify small molecule agonists of the vitamin D receptor (VDR) signaling pathway - cell viability counter screen (AID 743224); conditions: VDR-bla HEK293T viability, CellTiter-Glo luminescence, 16 h; series mostly up to 81.1 µM; further: nearly all actives have a fitted effect of over 50% in size; further: potency means the concentration at half of the fitted maximal effect
How it was run: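 Cytotoxicity counter screen: VDR-bla cells, 16 h compound exposure at 37C, 5% CO2; CellTiter-Glo luminescence, 30 min RT, same wells as bla read.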

[9] = qHTS assay to identify small molecule antagonists of the vitamin D receptor (VDR) signaling pathway - cell viability counter screen (AID 743225); conditions: VDR-bla HEK293T viability, CellTiter-Glo luminescence, 16 h; series mostly up to 61 µM; further: nearly all actives have a fitted effect of over 50% in size; further: potency means the concentration at half of the fitted maximal effect
How it was run: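 Same-well multiplex: following 16 h treatment of HEK 293T cells carrying a UAS-driven beta-lactamase reporter with compound and agonist (3 nM final), and a 2 h FRET substrate step, CellTiter-Glo was added and luminescence read after 30 min.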

[10] = biological target: Nuclear receptor ROR-gamma (Homo sapiens) (UniProt P51449); experiment: qHTS assay to identify small molecule antagonists of the retinoid-related orphan receptor gamma (ROR-gamma) signaling pathway (AID 1159521; further: nearly all actives have a fitted effect of over 50% in size; further: potency means the concentration at half of the fitted maximal effect); conditions: Tet-on RORgamma CHO cells, RORE-luciferase, 16 h; series mostly up to 92.4 µM
How it was run: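 Inducible-expression reporter assay: doxycycline (1 uM final) switched on RORγ in CHO cells bearing a ROR response element-luciferase construct, with test compounds present from 2 h beforehand. Decreased luminescence after 16 h defined antagonist activity.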

[11] = biological target: Estrogen receptor beta (Homo sapiens) (UniProt Q92731); experiment: qHTS assay to identify small molecule antagonists of the estrogen receptor beta (ER-beta) signaling pathway (AID 1259378; active means well fitted inhibition curve with a large enough effect in the signal ratio in the repeat runs, not every such curve was filed as active; the % refers to the signal ratio; further: potency means the concentration at half of the fitted maximal effect); conditions: ER-beta-UAS-bla HEK293T, beta-lactamase FRET ratio, 16 h; series mostly up to 92.4 µM
How it was run: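 ER-beta-UAS-bla HEK293T cells in 2% charcoal-stripped FBS medium treated with compound plus 1nM final 17-beta-estradiol for 16 hr at 37C. Beta-lactamase reporter read by FRET substrate fluorescence after 2 hours at room temperature.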

[12] = qHTS assay for small molecule disruptors of the mitochondrial membrane potential (AID 720635); conditions: HepG2 mitochondrial membrane potential, Mito-MPS dye ratio; series mostly up to 83.2 µM; further: potency means the concentration at half of the fitted maximal effect
How it was run: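 HepG2 cells exposed to compound 1 hr at 37C, then Mito-MPS dye 30 min. Ratio read of aggregate (540/590 nm) versus monomer (490/535 nm) fluorescence.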

[13] = biological target: Vitamin D3 receptor (Homo sapiens) (UniProt P11473); experiment: qHTS assay to identify small molecule agonists of the vitamin D receptor (VDR) signaling pathway (AID 743222; calls by dose curve); conditions: HEK293T VDR-UAS-bla, beta-lactamase FRET ratio, 16 h; series mostly up to 63.5 µM
How it was run: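 Beta-lactamase reporter readout (LiveBLAzer B/G FRET, 2 h RT) in VDR-bla cells after 16 h compound treatment at 37C, 5% CO2; cells pre-incubated 4 h before pin transfer of DMSO solutions.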

[14] = qHTS assay to identify small molecule agonists of the hypoxia (HIF-1) signaling pathway (AID 1224846; active means well fitted activation curve with a large enough effect in the signal ratio in the repeat runs, not every such curve was filed as active; the % refers to the signal ratio); conditions: HRE-bla ME-180 cells, beta-lactamase ratio, 17 h; series mostly up to 76.8 µM
How it was run: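 Beta-lactamase FRET read-out (CCF4-AM substrate) from ME-180 cells carrying an HRE-driven bla reporter, after 17 hrs compound exposure at 37C/5% CO2. Cells were seeded at 2,000 per well in 0.5% dialyzed FBS medium and preincubated 5 hrs.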

[15] = qHTS assay to identify small molecule agonists of the retinoic acid receptor (RAR) signaling pathway (AID 1159553); conditions: C3RL4 RARE luciferase reporter, agonist, 6 h; series mostly up to 73.3 µM
How it was run: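 RARE-luc C3RL4 cells; overnight attachment 37 C/5% CO2; compound (DMSO) 6 hr; luciferase reagent, 30 min RT; luminescence read-out.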

[16] = qHTS assay to identify small molecule phospholipidosis (PLD) inducers (AID 1259344; active means well fitted curve in the direction sought with a large enough effect; an effect the other way counts as inactive or inconclusive); conditions: HepG2 phospholipidosis, LipidTOX Red imaging, 24 h; series mostly up to 38.3 µM
How it was run: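 Image-based: LipidTOX Red pit count/intensity per well and per cell; HepG2, 24 h compound at 37 C, PFA fixation, Hoechst counterstain.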

[17] = biological target: Glucocorticoid receptor (Homo sapiens) (UniProt P04150); experiment: qHTS assay to identify small molecule antagonists of the glucocorticoid receptor (GR) signaling pathway (AID 720692; active means well fitted inhibition curve with a large enough effect in the signal ratio in the repeat runs, not every such curve was filed as active; the % refers to the signal ratio; further: potency means the concentration at half of the fitted maximal effect); conditions: GR-bla HeLa, beta-lactamase FRET ratio, dexamethasone-stimulated, 18 h; series mostly up to 58.5 µM
How it was run: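 Read-out: beta-lactamase FRET substrate fluorescence, 2 h at room temperature, in HeLa cells stably carrying a GRE-driven bla reporter. Compounds were co-incubated with 5 nM dexamethasone agonist (final) for 18 h at 37 C.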

[18] = qHTS assay for small molecule activators of the heat shock response signaling pathway (AID 743210; active means well fitted activation curve with a large enough effect in the signal ratio in the repeat runs, with a control signal flat, not every such curve was filed as active; the % refers to the signal ratio;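 further: HeLa cells with beta-lactamase reporter driven by heat shock elements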); conditions: HeLa HSE-bla reporter, beta-lactamase ratio, 5 h; series mostly up to 62.6 µM
How it was run: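 Following overnight attachment, HSE-bla HeLa cells received test compounds for 5 h at 37 C; beta-lactamase activity was then detected via FRET substrate fluorescence.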

[19] = qHTS assay to identify small molecule antagonists of the retinoid-related orphan receptor gamma (ROR-gamma) signaling pathway - cell viability counter screen (AID 1159520); conditions: Tet-on RORgamma CHO cells viability, ATP luminescence, 16 h; series mostly up to 92.4 µM; further: nearly all actives have a fitted effect of over 50% in size
How it was run: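 Tet-on ROR gamma CHO cells were given compounds for 2 hr, then doxycycline hyclate at 1 uM final, and incubated 16 hr at 37 C. Viability was measured as ATP content by CellTiter-Glo luminescence.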

[20] = biological target: Androgen receptor (Homo sapiens) (UniProt P10275); experiment: qHTS assay to identify small molecule agonists of the androgen receptor (AR) signaling pathway using the MDA cell line (AID 743040; further: nearly all actives have a fitted effect of over 20% in size); conditions: MDA-kb2 AR-luc cells, MMTV luciferase, 16 h; series mostly up to 70.3 µM
How it was run: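 Testing was done with the MDA-kb2 AR-luc line, a human breast carcinoma stably transfected with MMTV-luciferase containing AR and GR response elements. Cells were exposed 16 h at 37C before ONE-Glo luminescence detection.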

Measured: Potency

Chain of Estrogen receptor beta (Homo sapiens) (Q92731 whole entry, looked up): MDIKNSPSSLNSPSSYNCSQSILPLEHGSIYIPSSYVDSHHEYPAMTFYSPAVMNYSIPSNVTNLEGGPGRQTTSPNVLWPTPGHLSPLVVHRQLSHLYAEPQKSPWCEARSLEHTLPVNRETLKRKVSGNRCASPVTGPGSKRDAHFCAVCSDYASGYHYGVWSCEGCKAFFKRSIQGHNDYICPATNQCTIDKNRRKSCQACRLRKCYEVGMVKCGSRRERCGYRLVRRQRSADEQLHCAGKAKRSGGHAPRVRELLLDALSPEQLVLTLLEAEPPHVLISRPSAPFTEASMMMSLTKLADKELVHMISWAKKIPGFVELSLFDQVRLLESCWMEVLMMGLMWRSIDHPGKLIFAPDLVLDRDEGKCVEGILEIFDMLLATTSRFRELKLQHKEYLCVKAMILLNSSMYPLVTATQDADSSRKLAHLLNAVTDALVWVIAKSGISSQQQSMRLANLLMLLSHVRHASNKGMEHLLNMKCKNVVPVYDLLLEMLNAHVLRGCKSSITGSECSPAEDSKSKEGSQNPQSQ
Chain of Glucocorticoid receptor (Homo sapiens) (P04150 whole entry, looked up): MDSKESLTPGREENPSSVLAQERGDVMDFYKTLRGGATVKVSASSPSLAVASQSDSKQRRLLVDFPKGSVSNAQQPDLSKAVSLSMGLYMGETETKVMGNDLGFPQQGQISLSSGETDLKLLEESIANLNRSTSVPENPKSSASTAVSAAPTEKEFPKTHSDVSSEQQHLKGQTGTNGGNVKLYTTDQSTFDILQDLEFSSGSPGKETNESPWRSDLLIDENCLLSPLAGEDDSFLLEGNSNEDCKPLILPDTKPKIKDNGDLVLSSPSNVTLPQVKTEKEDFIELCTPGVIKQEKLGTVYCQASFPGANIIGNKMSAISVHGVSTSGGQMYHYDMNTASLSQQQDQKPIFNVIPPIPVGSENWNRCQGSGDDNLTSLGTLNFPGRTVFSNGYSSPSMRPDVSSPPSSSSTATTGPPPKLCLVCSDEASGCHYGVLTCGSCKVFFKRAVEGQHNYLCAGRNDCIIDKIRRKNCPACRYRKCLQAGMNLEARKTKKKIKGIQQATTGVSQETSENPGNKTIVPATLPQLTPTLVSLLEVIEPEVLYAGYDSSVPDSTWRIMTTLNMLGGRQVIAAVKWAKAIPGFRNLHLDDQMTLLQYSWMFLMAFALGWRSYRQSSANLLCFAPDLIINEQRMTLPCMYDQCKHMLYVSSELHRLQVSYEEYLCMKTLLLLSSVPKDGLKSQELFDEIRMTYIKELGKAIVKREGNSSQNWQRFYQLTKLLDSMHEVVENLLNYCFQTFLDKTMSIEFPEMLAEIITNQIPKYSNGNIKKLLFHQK
Chain of Estrogen receptor (Homo sapiens) (P03372 whole entry, looked up): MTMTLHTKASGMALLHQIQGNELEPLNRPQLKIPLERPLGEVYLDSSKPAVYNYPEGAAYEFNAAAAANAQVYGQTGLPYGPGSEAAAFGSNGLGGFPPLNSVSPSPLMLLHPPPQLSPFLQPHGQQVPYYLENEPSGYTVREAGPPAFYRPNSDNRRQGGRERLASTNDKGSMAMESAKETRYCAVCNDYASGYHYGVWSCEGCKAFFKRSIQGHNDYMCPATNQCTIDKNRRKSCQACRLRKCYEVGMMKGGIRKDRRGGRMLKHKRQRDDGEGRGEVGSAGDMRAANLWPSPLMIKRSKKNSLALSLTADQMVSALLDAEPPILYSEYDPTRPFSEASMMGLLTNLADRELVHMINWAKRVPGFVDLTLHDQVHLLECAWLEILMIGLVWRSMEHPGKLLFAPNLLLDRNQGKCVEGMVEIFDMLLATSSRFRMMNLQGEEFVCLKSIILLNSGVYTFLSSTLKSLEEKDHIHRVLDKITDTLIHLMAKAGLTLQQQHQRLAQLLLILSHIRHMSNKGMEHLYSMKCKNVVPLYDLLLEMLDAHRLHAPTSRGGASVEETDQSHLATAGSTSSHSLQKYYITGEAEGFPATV
Chain of Vitamin D3 receptor (Homo sapiens) (P11473 whole entry, looked up): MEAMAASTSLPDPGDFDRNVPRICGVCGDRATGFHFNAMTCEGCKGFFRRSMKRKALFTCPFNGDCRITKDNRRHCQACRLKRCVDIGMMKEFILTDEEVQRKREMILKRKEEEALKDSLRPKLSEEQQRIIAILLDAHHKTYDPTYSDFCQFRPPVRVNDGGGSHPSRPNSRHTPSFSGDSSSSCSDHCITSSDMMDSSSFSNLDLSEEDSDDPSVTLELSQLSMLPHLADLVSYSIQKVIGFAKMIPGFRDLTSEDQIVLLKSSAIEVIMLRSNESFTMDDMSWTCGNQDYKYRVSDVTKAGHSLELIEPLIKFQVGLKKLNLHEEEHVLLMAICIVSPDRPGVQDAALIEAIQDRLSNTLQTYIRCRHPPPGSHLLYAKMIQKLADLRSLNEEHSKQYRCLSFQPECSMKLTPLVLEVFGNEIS
Chain of Androgen receptor (Homo sapiens) (P10275 whole entry, looked up): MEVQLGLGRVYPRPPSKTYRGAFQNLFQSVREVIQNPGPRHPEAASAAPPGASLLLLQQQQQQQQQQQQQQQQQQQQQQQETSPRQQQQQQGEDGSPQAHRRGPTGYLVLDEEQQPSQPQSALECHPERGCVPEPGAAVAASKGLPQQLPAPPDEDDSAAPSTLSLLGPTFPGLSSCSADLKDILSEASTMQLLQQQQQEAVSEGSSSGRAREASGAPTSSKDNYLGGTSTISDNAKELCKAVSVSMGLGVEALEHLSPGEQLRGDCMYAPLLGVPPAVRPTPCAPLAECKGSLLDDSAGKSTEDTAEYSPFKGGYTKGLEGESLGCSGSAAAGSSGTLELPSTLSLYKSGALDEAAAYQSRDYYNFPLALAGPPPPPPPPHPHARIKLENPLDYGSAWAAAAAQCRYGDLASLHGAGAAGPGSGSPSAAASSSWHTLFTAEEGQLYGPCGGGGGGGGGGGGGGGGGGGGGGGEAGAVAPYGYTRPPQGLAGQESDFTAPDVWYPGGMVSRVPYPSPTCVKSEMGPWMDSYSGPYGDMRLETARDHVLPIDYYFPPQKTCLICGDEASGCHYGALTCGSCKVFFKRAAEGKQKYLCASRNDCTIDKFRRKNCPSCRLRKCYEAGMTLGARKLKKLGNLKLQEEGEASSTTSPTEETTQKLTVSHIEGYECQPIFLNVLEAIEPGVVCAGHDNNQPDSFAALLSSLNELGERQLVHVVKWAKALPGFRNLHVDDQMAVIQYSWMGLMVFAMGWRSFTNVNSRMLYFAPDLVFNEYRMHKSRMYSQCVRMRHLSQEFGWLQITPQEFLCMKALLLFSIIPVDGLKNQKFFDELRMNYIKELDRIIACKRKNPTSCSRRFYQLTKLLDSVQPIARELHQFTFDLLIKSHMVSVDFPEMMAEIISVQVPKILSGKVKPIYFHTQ

CN1CSC(=S)N(C)C1
active: [2] 1.94 µM | [6] 7.72 µM and 5.48 µM | [7] 4.87 µM | [8] 6.13 µM and 3.88 µM | [10] 964 nM and 2.16 µM | [11] 24.2 µM
inactive and 1.09 µM (active): [5]
inactive: [1] | [3] | [4] | [9]

ClC1=C(Cl)[C@]2(Cl)[C@@H]3[C@@H](Cl)[C@H]4O[C@H]4[C@@H]3C1(Cl)C2(Cl)Cl
active: [12] 27.3 µM
inactive: [1] | [6] | [13] | [14] | [11]

CCN(CC)C(=O)Cl
inactive: [10] | [14] | [11]

CNC(=O)Oc1cc(C)c(SC)c(C)c1
inactive: [14]

O=C(Nc1ccccc1-c1ccc(Cl)cc1)c1cccnc1Cl
inactive: [2] | [3] | [10] | [15] | [16]

c1ccc2c(c1)Sc1ccccc1N2CC1CN2CCC1CC2 (configuration not stated)
inactive: [2] | [14]
active: [17] 21.3 µM | [4] 13.3 µM | [6] 9.44 µM | [7] 10.6 µM | [8] 21.1 µM | [9] 21.3 µM

CCC(C)=O
inactive: [17]

O=[N+]([O-])c1c(Cl)c(Cl)cc(Cl)c1Cl
inactive: [4] | [18] | [8] | [19] | [15] | [14]

CC1COC(Cn2cncn2)(c2ccc(Oc3ccc(Cl)cc3)cc2Cl)O1 (configuration not stated)
inactive: [1] | [5] | [18] | [15]
active: [12] 61.1 µM | [17] 43.6 µM | [4] 54.5 µM | [7] 49 µM | [8] 54.9 µM | [9] 49 µM | [11] 27.3 µM

Clc1ccccc1-c1ccccc1Cl
inactive: [2] | [4] | [5] | [6] | [7] | [13] | [8] | [9] | [15]

CCc1cccc(C)c1N
inactive: [17]

CCCN1CCC[C@H](c2cccc(O)c2)C1
inactive: [1] | [12] | [17] | [3] | [16]

O=P(O)(O)C(Cl)(Cl)P(=O)(O)O
inactive: [12] | [3] | [16]

CCCCCN(C)CCC(O)(P(=O)(O)O)P(=O)(O)O
inactive: [1] | [2] | [17] | [20] | [3] | [16]

CCCCc1ccc(C(=O)O)nc1
inactive: [1] | [12] | [2] | [17] | [16]

C[C@]12N[C@H](Cc3ccccc31)c1ccccc12
inactive: [1] | [3]

CC(C)NC(C)Cc1ccc(I)cc1 (configuration not stated)
inactive: [2] | [17] | [16]
active: [3] 21.1 µM
